From PubChem BioAssay (Tox21)
Results filed as inconclusive are left out. Active and inactive are the calls of the source. Calls come from the whole dose curve; as a rule, active = well fitted activation curve with a large enough effect in the signal ratio in the repeat runs (not every such curve was filed as active); inconclusive = weak or mixed curves, or effect the other way; inactive = no such curve, though single readings can be large or run the other way; the % refers to the signal ratio.

These compounds were tested against Glucocorticoid receptor (Homo sapiens) (UniProt P04150) (assay: qHTS assay to identify small molecule agonists of the glucocorticoid receptor (GR) signaling pathway (AID 720691)). Conditions: GR-bla HeLa, beta-lactamase reporter ratio, 18 h; activation: at 62.4 µM (top of the series) unless noted.
Sequence of Glucocorticoid receptor (Homo sapiens) (P04150 whole entry, looked up): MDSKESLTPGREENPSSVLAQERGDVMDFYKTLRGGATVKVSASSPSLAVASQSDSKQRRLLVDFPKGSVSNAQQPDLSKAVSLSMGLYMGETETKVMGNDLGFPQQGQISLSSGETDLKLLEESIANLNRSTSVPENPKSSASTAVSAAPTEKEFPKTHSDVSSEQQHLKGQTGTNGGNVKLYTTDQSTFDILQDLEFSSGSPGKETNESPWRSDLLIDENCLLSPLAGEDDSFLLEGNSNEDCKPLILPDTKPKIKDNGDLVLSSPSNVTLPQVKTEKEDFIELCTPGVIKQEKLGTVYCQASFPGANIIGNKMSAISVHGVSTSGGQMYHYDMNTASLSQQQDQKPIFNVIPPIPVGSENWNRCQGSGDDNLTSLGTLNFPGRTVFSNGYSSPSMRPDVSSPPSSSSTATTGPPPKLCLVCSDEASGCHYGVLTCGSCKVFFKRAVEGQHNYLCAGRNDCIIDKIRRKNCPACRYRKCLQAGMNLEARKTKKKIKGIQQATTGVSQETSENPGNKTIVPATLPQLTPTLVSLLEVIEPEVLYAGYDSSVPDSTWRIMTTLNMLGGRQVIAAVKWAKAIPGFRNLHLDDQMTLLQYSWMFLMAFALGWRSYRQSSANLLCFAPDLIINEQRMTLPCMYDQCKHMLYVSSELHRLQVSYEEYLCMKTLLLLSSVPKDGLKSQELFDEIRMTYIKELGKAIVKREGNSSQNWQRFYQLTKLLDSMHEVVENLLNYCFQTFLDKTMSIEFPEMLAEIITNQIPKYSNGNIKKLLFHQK
Description: U.S. Tox21 Program National Center for Advancing Translational Sciences [NCATS] NIH Chemical Genomics Center [NCGC] U.S. Environmental Protection Agency [EPA] National Institutes of Environmental Health Sciences [NIEHS] National Toxicology Program [NTP] U.S. Food and Drug Administration [FDA] Tox21 Assay Overview: The Glucocorticoid receptor (GR) is one of the members of the nuclear receptor family of ligand-dependent transcription factors. GR plays a critical role in carbohydrate, protein and lipid metabolisms and programmed cell death. CellSensor GR-bla HeLa cell line (Invitrogen) contains a beta-lactamase reporter gene under the control of the glucocorticoid response element stably integrated into HeLa cells, a cervical cancer cell line that expresses glucocorticoid receptor. The activation of the reporter gene under culture conditions can be detected by fluorescence intensity. This cell line has been used to screen the Tox21 10K compound library and to identify the compounds that activate the GR signaling.
Tox21 Assay Protocol Summary: The GR-bla HeLa cells were dispensed at 1500 cells/6 ul/well in 1536-well black wall/clear bottom plates using a Multidrop Combi (ThermoFisher Scientific, Waltham, MA) dispenser. After the assay plates were incubated at a 37 C/5% CO2 incubator for 4 hours, 23 nL of compounds dissolved in DMSO, positive controls or DMSO only was transferred to the assay plate by a pintool station (Kalypsys, San Diego, CA). The plates were incubated at 37 C for 18 hours. After 1 uL of LiveBLAzerTM B/G FRET substrate was added using a Flying Reagent Dispenser (Aurora Discovery, San Diego, CA), the plates were incubated at room temperature for 2 hours, and fluorescence intensity was measured by an Envision plate reader (PerkinElmer, Shelton, CT).
% is set by controls: 0 for no effect and ±100 for the full control effect; potency is the fitted concentration of half-maximal effect.

Row | SMILES | activation | Potency
1 | C=CC(=O)OCCOCCOC(=O)C=C | -11.5% [at 79.2 µM] (inactive) | –
2 | C=C(C)C(=O)OCCO | 1.24% [at 79.2 µM] (inactive) | –
3 | CCCCCCCCO[C@@H]1O[C@H](CO)[C@@H](O)[C@H](O)[C@H]1O | -3.61% (inactive) | –
4 | c1cc(CCCc2ccncc2)ccn1 | 1.16% (inactive) | –
5 | C/C(=C(\CCOP(=O)(O)O)SC(=O)c1ccccc1)N(C=O)Cc1cnc(C)nc1N | – | 11.5 µM (active)
6 | N=c1ccn2c(n1)O[C@H]1[C@H](O)[C@@H](CO)O[C@H]12 | – | inactive
7 | Cc1c(N)cccc1[N+](=O)[O-] | -4.57% [at 79.2 µM] (inactive) | –
8 | C/C=C/C=C/CO | -2.05% (inactive) | –
9 | COCC(C)OC(C)=O (stereo not given) | -1.71% (inactive) | –
10 | C=CC(=O)OCCOc1ccccc1 | -7.41% (inactive) | –
11 | CNC(=O)CN(CCN(CCN(CC(=O)[O-])CC(=O)NC)CC(=O)[O-])CC(=O)[O-].O.[Gd+3] | – | inactive
12 | OC[C@H]1O[C@@H](OCCc2ccc(O)cc2)[C@H](O)[C@@H](O)[C@@H]1O | -0.0144% (inactive) | –
13 | COc1cc(Cl)ccc1Oc1ccc(Cl)cc1Cl | 2.53% (inactive) | –
14 | C[N+]1(CC2COC(c3ccccc3)(C3CCCCC3)O2)CCCCC1 (stereo not given) | -2.25% (inactive) | –
15 | CC[N+](C)(CC)CCOC(=O)C(O)(c1ccccc1)C1CCCCC1 (stereo not given) | 0.604% (inactive) | –
16 | COC(=O)c1ccc(I)cc1S(=O)(=O)NC(=O)Nc1nc(C)nc(OC)n1 | -4.56% (inactive) | –
17 | CC(C)CC(=O)C1C(=O)c2ccccc2C1=O | 2.62% (inactive) | –
18 | CC[N+]1(CC)CCC(=C(c2ccccc2)c2ccccc2)C1C (stereo not given) | -0.129% (inactive) | –
19 | CCCCCCc1ccc(-c2ccc(C#N)cc2)cc1 | 0.803% (inactive) | –
20 | O=C1C(O)=C(O)C(=O)C(O)=C1O | -0.924% (inactive) | –

Row | SMILES | activation | Potency
21 | O=C(O)c1nc(Cl)c(Cl)c(Cl)c1Cl | 0.653% (inactive) | –
22 | CCC(C)O (stereo not given) | -0.285% [at 79.2 µM] (inactive) | –
23 | NCC(=O)CCC(=O)O | 1.06% (inactive) | –
24 | CCOC(=O)c1cccnc1 | 1.24% (inactive) | –
25 | O=C(OCCCCCCOC(=O)c1ccccc1)c1ccccc1 | -2.41% (inactive) | –
26 | NCC(=O)O | 0.348% (inactive) | –
27 | CCCCCCCC#N | 1.21% (inactive) | –
28 | CCCOC(C(=O)OC1CCN(C)CC1)(c1ccccc1)c1ccccc1 | -5.53% (inactive) | –
29 | COc1ccc(C(=O)c2ccc(OC)cc2O)c(O)c1 | -5.59% [at 79.2 µM] (inactive) | –
30 | CN(C)C(=O)NC1(c2ccccc2)CCN(CC[C@@]2(c3ccc(F)c(F)c3)CN(C(=O)c3ccccc3)CCO2)CC1 | -10.1% (inactive) | –
31 | CC(=O)c1cccc([N+](=O)[O-])c1 | 2.21% (inactive) | –
32 | Brc1c2ccccc2c(Br)c2ccccc12 | – | 0.882 µM (active)
33 | CCCCC | – | inactive
34 | O=C(Nc1ccc(S(=O)(=O)N2CCOCC2)cc1)c1cc(Cl)ccc1NS(=O)(=O)c1ccc(Cl)s1 | -4.68% (inactive) | –
35 | CN1C[C@H]2c3ccccc3Oc3ccc(Cl)cc3[C@@H]2C1 | -4.76% (inactive) | –
36 | NC(N)=NCCC[C@H](N)C(=O)O | -0.168% (inactive) | –
37 | C[C@@H]1C[C@H]2O[C@@]3(O[C@@H]2C(C)(C)O)[C@H](O)[C@@]2(C)[C@@H]4CC[C@H]5C(C)(C)[C@@H](O[C@@H]6OC[C@@H](O)[C@H](O)[C@H]6O)CC[C@@]56C[C@@]46CC[C@]2(C)[C@@H]13 | -4.32% (inactive) | –
38 | CCO[C@H](Cc1ccc(OCCc2ccc(OS(C)(=O)=O)cc2)cc1)C(=O)O | 0.0258% (inactive) | –
39 | O=C(Nc1ccccc1)c1ccccc1O | -4.93% (inactive) | –
40 | Nc1ccccc1S(=O)(=O)c1ccccc1 | 2.75% (inactive) | –
